Results: paper PMC6792352, “Limited Chemical Structural Diversity Found to Modulate Thyroid Hormone Receptor in the Tox21 Chemical Library” (Environmental Health Perspectives, 2019)
Counter-ions that a name gives are not always drawn.

The compounds below were run on thyroid hormone receptor (endogenous TRα and TRβ). Settings: antagonist mode, 1 nM T3, no GH3 cytotoxicity hit, read-out: Average AC50 (uM) GH3-TRE-Antag.
Set-up: species or system GH3-TRE-Luc (rat pituitary); GH3-TRE-Luc luciferase reporter, antagonist mode against 1 nM T3, loss of signal, qHTS
Work on `Cc1ccc2c(c1)[C@]13CCCC[C@@H]1[C@H](C2)N(C)CC3` [Dimemorfan phosphate] yielded an AC50 of 42.3 µM. Work on `CCOP(=O)(OCC)O/C(=C\Cl)c1ccc(Cl)cc1Cl` [Chlorfenvinphos] yielded an AC50 greater than 50 µM. Compound `COc1ccc2c(c1)[C@]13CCCC[C@@H]1[C@H](C2)N(C)CC3` [Dextromethorphan hydrobromide monohydrate] has an AC50 of 21.1 µM. Compound `ClC1(Cl)C2(Cl)C3(Cl)C4(Cl)C(Cl)(Cl)C5(Cl)C3(Cl)C1(Cl)C5(Cl)C24Cl` (stereo not shown) [Mirex] has an AC50 greater than 90 µM. For `O=[N+]([O-])c1cccc2cccc([N+](=O)[O-])c12` [1,8-Dinitronaphthalene], the AC50 was 49.5 µM. `C[C@]12CC[C@H]3[C@@H](CCC4=CC(=O)CC[C@@]43C)[C@@H]1CC[C@H]2O` [Epitestosterone] was tested, and the AC50 was 38.7 µM. For `COP(=O)(OC)O/C(=C\Cl)c1cc(Cl)c(Cl)cc1Cl` [Z-Tetrachlorvinphos], the AC50 was 37.7 µM. Compound `CON(C)C(=O)Nc1ccc(Br)c(Cl)c1` [Chlorbromuron] has an AC50 of 60.7 µM. In the case of `Clc1cccc(N2CCNCC2)c1` [1-(3-Chlorophenyl)piperazine], the AC50 is reported as 20 µM. For `CCc1cc2c(s1)-n1c(C)nnc1CN=C2c1ccccc1Cl` [Etizolam], the AC50 was greater than 50 µM. `COP(=S)(OC)Oc1ccc(Sc2ccc(OP(=S)(OC)OC)cc2)cc1` [Temephos] showed an AC50 greater than 50 µM. Work on `C=CC(=O)OCCO` [2-Hydroxyethyl acrylate] yielded an AC50 of 51.5 µM. In the case of `Nc1ccc(-c2ccccc2)cc1` [4-Biphenylamine hydrochloride], the AC50 is reported as 76.8 µM. `C[C@]12CCC(=O)C[C@@H]1CC[C@@H]1[C@@H]2CC[C@]2(C)[C@@H](O)CC[C@@H]12` [5alpha-Dihydrotestosterone] gave an AC50 of 27.8 µM. Compound `O=P(Oc1ccccc1)(Oc1ccccc1)Oc1ccccc1` [Triphenyl phosphate] has an AC50 greater than 90 µM. Compound `O=C1C(=O)c2cccc3cccc1c23` [Acenaphthenequinone] has an AC50 of 76.1 µM. Compound `COP(=S)(OC)SCN1C(=O)c2ccccc2C1=O` [Phosmet] has an AC50 greater than 50 µM. In the case of `CCN(CC)C(=O)[C@@H]1C=C2c3cccc4[nH]cc(c34)C[C@H]2N(C)C1` [Lysergide], the AC50 is reported as greater than 50 µM. For `CCCCSP(=O)(SCCCC)SCCCC` [Tribufos], the AC50 was 50.4 µM. `C[C@]12CCC(=O)C=C1CC[C@@H]1[C@@H]2CC[C@@]2(C)[C@H]1CC[C@]2(C)O` [17-Methyltestosterone] gave an AC50 of 46 µM. `CCOP(=S)(OCC)SC(CCl)N1C(=O)c2ccccc2C1=O` (stereo not shown) [Dialifor] showed an AC50 greater than 90 µM. `C[C@]12CC[C@H]3[C@@H](CCC4=CC(=O)CC[C@@]43C)[C@@H]1CC[C@@H]2O` [Testosterone] showed an AC50 of 59 µM. `CCOP(=S)(OCC)SCn1nnc2ccccc2c1=O` [Azinphos-ethyl] gave an AC50 greater than 90 µM. `C[C@]12CC[C@H]3[C@@H](CCC4=C(Cl)C(=O)CC[C@@]43C)[C@@H]1CC[C@@H]2O` [Clostebol] was tested, and the AC50 was 29.2 µM. `O=c1c2ccccc2c(=O)c2c1cc(Cl)c1[nH]c3c([nH]c12)c(Cl)cc1c(=O)c2ccccc2c(=O)c13` [D&C Blue No. 9] was tested, and the AC50 was 57.8 µM. With `CC(C)=CC1C(C(=O)OCN2C(=O)C3=C(CCCC3)C2=O)C1(C)C` (stereo not shown) [Tetramethrin] the AC50 was greater than 50 µM. `CN(C)c1ccc(N=Nc2ccccc2)cc1` [4-(Dimethylamino)azobenzene] gave an AC50 of 80.1 µM. For `CCOP(=S)(OCC)Oc1ccc(Cl)cc1Cl` [Dichlofenthion], the AC50 was 71.5 µM. With `Nc1ccc2c(c1)Cc1ccccc1-2` [2-Aminofluorene] the AC50 was 52 µM. For `O=C(Nc1ccccc1)Nc1cnns1` [Thidiazuron], the AC50 was 76.7 µM. `CCOP(=S)(OCC)SCSC(C)(C)C` [Terbufos] showed an AC50 of 85 µM. `OC(c1ccccc1)(c1ccccc1)C1CCNCC1` [Azacyclonol] gave an AC50 of 10.4 µM. With `CCCSP(=O)(OCC)Oc1ccc(Br)cc1Cl` (stereo not shown) [Profenofos] the AC50 was greater than 50 µM. Compound `C[C@H](CN1CCOCC1)C(C(=O)N1CCCC1)(c1ccccc1)c1ccccc1` [Dextromoramide tartrate] has an AC50 of 56.7 µM.
